Test results taken from paper PMC13494018.

B1: design_606_b60ff77f-1541-4e5f-8260-46d5e5f6b85e_1401_dldesign_0_cycle1_af2pred (protein)
chain: GAKAIAAKAAAYGYEIAAEIYRLDKEVGEKVRKYVVEKAKEAAASDEETAKKIGEEVKKEAEKALEEVKKK
B2: design_606_b60ff77f-1541-4e5f-8260-46d5e5f6b85e_1592_dldesign_0_cycle1_af2pred (protein)
chain: AAAAAAAAERAAIQKELDEIRDKYLEELEKNPENAEEIIKKAKEAVEALAKKHAKFAEEILKGGNGYVSLIEATAKMLERRKKEE
B3: design_606_b60ff77f-1541-4e5f-8260-46d5e5f6b85e_1497_dldesign_0_cycle1_af2pred (protein)
chain: MEEESKKYIETATALLEEAKKALEEDKEKGLKLLEEASALAYEKAAEARQLGDKETAEKLREIAKEAREAAKKAR
B4: design_606_b60ff77f-1541-4e5f-8260-46d5e5f6b85e_976_dldesign_0_cycle1_af2pred (protein)
chain: SSEEIEEKNRKVSEVVHHAIKAIKAYADPALRDAYLAKAKAILPDAADALAAQVDAAKTGSTADAILNVADIAWDALT
B5: design_606_b60ff77f-1541-4e5f-8260-46d5e5f6b85e_1075_dldesign_0_cycle1_af2pred (protein)
chain: AEEKEKKAKEAAEKAEKFIEKAKKAIKEGDLFSAQAYVEAAKHAAEVAKKYDPEVGEKLLKKVEEVEKEI
B6: design_606_b60ff77f-1541-4e5f-8260-46d5e5f6b85e_1160_dldesign_0_cycle1_af2pred (protein)
chain: AEAARRAALVAKVDAAFDDAGKTISEAKEKTPEEAKALVDAAIAKANAEAKAHPEAAKGFNAVADTAKSMGERIIAEKLA
B7: design_606_b60ff77f-1541-4e5f-8260-46d5e5f6b85e_1207_dldesign_0_cycle1_af2pred (protein)
chain: DEEKLKEAAEYLQEAAEYLAELKYLSKDPKNKELAEKAKKILKEAIEKGKKGTPEEALEIAKKAKEEIKKLAKKAKE
B8: design_606_b60ff77f-1541-4e5f-8260-46d5e5f6b85e_1331_dldesign_0_cycle1_af2pred (protein)
chain: SELEKGREVIKKAAEKAKKAAKEAAEKKGDPKKGEEKIKEIKELEEEGAKAEDPKVKSEKAAKIRQIKAEAEFELKK
B9: design_606_b60ff77f-1541-4e5f-8260-46d5e5f6b85e_1400_dldesign_0_cycle1_af2pred (protein)
chain: MAEAAQKAWENIAEAEYYAKKLKENPELKEEAKKIEEKIKKAKELLKKAQKTGDGELAKEAEKLAKEAAKEAKELVEK
B10: design_606_b60ff77f-1541-4e5f-8260-46d5e5f6b85e_1326_dldesign_0_cycle1_af2pred (protein)
chain: AEAEKKAEEAAKEAEKIYKEMLKAVETKSKEEAAKFAKEAAEKLKKLAKKIYEATGKVPLEVLLALAEARVIAKK
B11: design_606_b60ff77f-1541-4e5f-8260-46d5e5f6b85e_1000_dldesign_0_cycle1_af2pred (protein)
chain: MSEYEKNLARAEAYADQLLDSAKKTGAAKGPEAEVAATKEAKDAATKYANSLGEEVGKEIKAKMEKEVKAVADAAAKALAA
B12: design_606_b60ff77f-1541-4e5f-8260-46d5e5f6b85e_1152_dldesign_0_cycle1_af2pred (protein)
chain: EEAEKYLKEIEKAKEEAEKLAEELKEEGDSKAAAKAATAAAVAESAALAAKANPEKAKEAAEKAKKALEKAKKYAKESREKKKA
B13: design_606_b60ff77f-1541-4e5f-8260-46d5e5f6b85e_1003_dldesign_0_cycle1_af2pred (protein)
chain: SMKEKEEKYKEAKEKLEKQREAVKEGEKLAKESPEMGLALMRAAVKRAEEVAKKLEKEDPEKGPEAKKMAEEVRKLAKEAEKKIKEEL
B14: design_606_b60ff77f-1541-4e5f-8260-46d5e5f6b85e_1298_dldesign_0_cycle1_af2pred (protein)
chain: KEEEEKQIKELKEKVEKLKKEAEEAKTAEEALKVFKEARKVGKEARKLAEKASPELAKKAKEVAKEAAKVAELAAEKYAEKKSEEIRK
B15: design_606_b60ff77f-1541-4e5f-8260-46d5e5f6b85e_1596_dldesign_0_cycle1_af2pred (protein)
chain: SAAVKEKVAELTKKVNEARDNAFETGNWEEELAKIEKLAAEIAKVGNAEQAEAAEKGVNAMKSMAEALKEMEKK
B16: design_606_b60ff77f-1541-4e5f-8260-46d5e5f6b85e_1086_dldesign_0_cycle1_af2pred (protein)
chain: EKAEKLIKEIKKLAKEAKKSTPEEAKKLLEEAKKLAKEVAKLGPEAAKLAKKALSEAAAAYYENKAENEWKERKEKE
B17: design_606_b60ff77f-1541-4e5f-8260-46d5e5f6b85e_1318_dldesign_0_cycle1_af2pred (protein)
chain: DVAAALAAAKAAAAAKMAEVKKYGAETAEAVKDAIDMGNIYGAGSLAEVMVGPEAGKIAKAAAEAAAKARELAAKA
B18: design_606_b60ff77f-1541-4e5f-8260-46d5e5f6b85e_1599_dldesign_0_cycle1_af2pred (protein)
chain: MPVVKAVSEYTKFVVSKMREAAAAGASEEELVGAVEEGEKYGEELGKKIGEEALEAVKDLSEMFKESARAAARARKA
B19: design_606_b60ff77f-1541-4e5f-8260-46d5e5f6b85e_1085_dldesign_0_cycle1_af2pred (protein)
chain: ATAKEAAEYAEKAREYMVELEYERIKAKREGDEETAKRLEKAIEEVREKLKKAREAMKAGDKEKALEYSKEALEIAKKAVEELKA

The binders below were run against VTCN1, Q7Z7D3.
Chain of VTCN1, Q7Z7D3 (Q7Z7D3 whole entry): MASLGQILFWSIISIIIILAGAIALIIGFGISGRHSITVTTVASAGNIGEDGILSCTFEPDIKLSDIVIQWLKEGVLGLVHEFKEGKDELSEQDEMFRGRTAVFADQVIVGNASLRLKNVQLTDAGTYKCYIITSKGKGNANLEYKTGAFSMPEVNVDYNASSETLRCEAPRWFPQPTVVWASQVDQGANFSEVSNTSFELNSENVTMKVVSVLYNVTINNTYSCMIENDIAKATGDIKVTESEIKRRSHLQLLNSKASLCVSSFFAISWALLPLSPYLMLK

Binding in a display sort, inactive:
B1 not found
B2 not found
B3 not found
B4 not found
B5 not found
B6 not found
B7 not found
B8 not found
B9 not found
B10 not found
B11 not found
B12 not found
B13 not found
B14 not found
B15 not found
B16 not found
B17 not found
B18 not found
B19 not found
